Hit rate of the full screen: of about 300,000 compounds, about 3,200 (1.1%) were called active.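 How the source made its calls: active means inhibition above the campaign mean inhibition plus 3 SD (cut at about 35% in these data); inactive means the rest.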 For the sample, actives were picked, then their nearest neighbours and some compounds at random.
molecular target: Glutathione S-transferase omega-1 (Homo sapiens) (UniProt P78417); assay: inhibitors of recombinant GSTO1, primary screen, counter-screen for RBBP9 inhibitor project, biochemical, fluorescence polarization (AID 1974); settings: recombinant GSTO1, activity-based probe fluorescence polarization; at 5.96 µM; active compounds read high;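 further: 0% = GSTO1-1 with DMSO and 100% = wells lacking GSTO1-1 enzyme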
Sequence (P78417 whole entry, looked up): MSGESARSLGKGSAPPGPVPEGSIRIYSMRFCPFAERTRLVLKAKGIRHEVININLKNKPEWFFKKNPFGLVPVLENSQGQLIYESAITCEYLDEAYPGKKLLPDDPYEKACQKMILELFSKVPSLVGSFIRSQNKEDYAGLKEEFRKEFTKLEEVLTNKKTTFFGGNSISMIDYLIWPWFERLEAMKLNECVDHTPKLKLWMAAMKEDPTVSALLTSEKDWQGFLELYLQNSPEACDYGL

Compound	inhibition
O=C(c1cc(C(=O)N2CCN(c3ccc(F)cc3)CC2)cc([N+](=O)[O-])c1)N1CCN(c2ccc(F)cc2)CC1	2.3% (inactive)
COc1ccccc1CC(=O)NCCc1c[nH]c2ccccc12	5.81% (inactive)
CCc1nnc(NC(=O)CSc2nc3c(c(=O)n2-c2ccccc2OC)SCC3)s1	35.6% (active)
Cn1c(NC(=O)c2ccccc2)nc2ccccc21	4.42% (inactive)
COc1ccccc1C1C(C#N)=C(N)Oc2c1c(-c1ccccc1)nn2-c1ccccc1 (stereo unspecified)	59.1% (active)
Cc1noc(C)c1C(=O)N1CCOCC1	-8.26% (inactive)
O=S(=O)(ON(c1ccccc1)S(=O)(=O)c1ccccc1)c1ccccc1	-0.47% (inactive)
CCc1nnc(NC(=O)CCC(=O)O)s1	3.28% (inactive)
Cc1cccn2c(=O)nc(SCC(=O)NCc3ccccc3Cl)nc12	0.44% (inactive)
CCC(C)Cn1c(O)cc2nn(-c3nc4ccccc4s3)c(=O)c-2c1C (stereo unspecified)	36% (active)
CCN(C(=O)CSc1ncnc2c1cnn2-c1ccccc1)C1CCS(=O)(=O)C1 (stereo unspecified)	-42.3% (inactive)
COc1ccc(NC(=O)CSc2ncnc3[nH]ncc23)cc1	36.4% (active)
O=[N+]([O-])c1ccc(N=Cc2c(O)ccc3ccccc23)cc1	37.5% (active)
O=[N+]([O-])c1ccc(Sc2n[nH]c(-c3ccco3)n2)nc1	5.75% (inactive)
O=C(NCCC1CCCCN1S(=O)(=O)c1ccc(Cl)cc1)C(=O)NCc1ccco1 (stereo unspecified)	-0.26% (inactive)
CC(C)(C)c1cc(C(=O)N/N=C/c2ccc([N+](=O)[O-])s2)n[nH]1	37% (active)
CC1CCC(CN2CCN=C2N(C)C)CC1 (stereo unspecified)	1.09% (inactive)
CC1(OC(=O)C2CCCC2)C(=O)C=C2C=C(c3ccc(C#N)cc3)OC=C2C1=O (stereo unspecified)	24.5% (inactive)
O=C(Nc1cccc(F)c1)c1cc(-c2ccco2)nc2ccccc12	-14.9% (inactive)
C[C@H]1CC[C@]2(O[C@@H](CCO)C[C@@H](O)[C@@H]2O)O1	1.91% (inactive)
CN(CC(=O)NNC(=O)CNC(=O)c1ccccc1Cl)S(=O)(=O)c1ccc(Cl)cc1	5.54% (inactive)
COc1ccc2oc(=O)c(C(=O)NCc3ccccn3)cc2c1	3.7% (inactive)
C[n+]1ccccc1C1CCCC/C1=N\Nc1ccc([N+](=O)[O-])cc1[N+](=O)[O-] (stereo unspecified)	45.5% (active)

Compound	inhibition
Cc1nc2ncnn2c(C)c1CCC(=O)N1CCN(C(=O)c2ccco2)CC1	50.8% (active)
COc1ccc(N(C(=O)c2cccnc2)S(=O)(=O)c2ccc3c(c2)n(C)c(=O)n3C)cc1	9.41% (inactive)
CCCCC1=CC2=CC(=O)C(C)(OC(=O)CC)C(=O)C2=CN1CCCOC(C)C (stereo unspecified)	19.3% (inactive)
Cc1ccccc1Cn1c(=O)[nH]c2ccccc21	8.19% (inactive)
O=C(Nc1cc(S(=O)(=O)N2CCOCC2)ccc1OCC(F)(F)F)c1ccc(N2CCCC2=O)cc1	6.19% (inactive)
COc1ccc(N=C(C)c2sc3ccccc3c2O)cc1	3.42% (inactive)
CN(C)C(=O)N=NC(=O)N(C)C	1.15% (inactive)
COc1ccc(CNC(=O)C2(CC3CC(c4ccccc4)=NO3)CCN(C(=O)c3cccc(O)c3)CC2)cc1 (stereo unspecified)	-2.65% (inactive)
CCCCN(C(=O)CCNC(=O)NC12CC3CC(CC(C3)C1)C2)c1c(N)n(CCCC)c(=O)[nH]c1=O	-0.02% (inactive)
CS(=O)(=O)c1ccc(C(=O)OCC(=O)NNC(=O)COc2ccc(Cl)cc2)cc1	1.2% (inactive)
CCC1(CC)C(=O)C2=C3C1[C@H](C(=O)OC)C=C(C(=O)OC)C[C@H]3[C@H]1C(=O)N(Cc3ccccc3)C(=O)[C@H]1[C@H]2C (stereo partly specified)	1.43% (inactive)
CCCCN1C(N)=NC[C@@H]1Cc1ccccc1	-4.9% (inactive)
O=[N+]([O-])c1ccc(O)c(/C=N/Nc2ccccc2[N+](=O)[O-])c1	0.98% (inactive)
CN(C(=O)COC(=O)c1cc(-c2ccco2)nc2ccccc12)C1CCS(=O)(=O)C1 (stereo unspecified)	66.1% (active)
CN1CCN(/N=C2/C(=O)Nc3ccc([N+](=O)[O-])cc32)CC1	37.1% (active)
CC1(c2nnc(-c3ccncc3)o2)CC(c2cccnc2)=NO1 (stereo unspecified)	7.77% (inactive)
CC(=O)c1c(C)[nH]c(C(=O)CN2C(=O)NC(C)(C)C2=O)c1C	-0.38% (inactive)
CCOc1ccc(N2CC(C(=O)N/N=C/c3sccc3C)CC2=O)cc1 (stereo unspecified)	8.53% (inactive)
COCCn1c(SC(C)C(=O)NC2CC2)nnc1-c1cccc(C)c1 (stereo unspecified)	12.9% (inactive)
CSc1ccc(NC(=O)/C=C/C(=O)O)cc1	0.81% (inactive)
CCOC(=O)c1c(C)[nH]c(C(=O)OCC(=O)N2CCCC2=O)c1C	-4.82% (inactive)
CC1CCN(C(=O)COC(=O)c2cc(S(=O)(=O)N3CCOCC3)ccc2Cl)CC1	-3.67% (inactive)
O=c1c(/C=N/O)coc2ccc(Cl)cc12	38.5% (active)

Compound	inhibition
CCc1nnc(NC(=O)CSc2nnc(Cc3ccccc3)n2-c2ccc(OC)cc2)s1	-0.09% (inactive)
CCc1cccc(NC(=O)CCC(=O)O)c1	1.54% (inactive)
O=C1NCCn2nc3ccccc3c21	3.49% (inactive)
Cc1nc2c(c(C)nn2-c2ccccc2)c(C)c1C	15.1% (inactive)
O=C(Cc1c(Cl)cccc1Cl)NC1CC1	3.33% (inactive)
CCOC(=O)c1cnc(-c2ccccc2)nc1Oc1ccc(C)cc1	2.24% (inactive)
Cc1ccc([N+](=O)[O-])cc1S(=O)(=O)N1CCCN(C)CC1	2.63% (inactive)
O=c1c2ccccc2ncn1/N=C/c1ccccc1	-0.07% (inactive)
Cc1ccc(SCC2=NNC(=O)C2)cc1	42.2% (active)
O=C(CCl)Nc1cccc(CP(=O)(c2ccccc2)c2ccccc2)c1	87.8% (active)
CCc1nnc(NC(=O)CSc2nc(SC)ns2)s1	47.1% (active)
CC(C)(C)C(=O)COC(=O)c1cc(S(=O)(=O)N2CCCCC2)ccc1N1CCOCC1	-0.05% (inactive)
COc1ccc(C(CNC(=O)c2cccc(S(=O)(=O)Nc3ccccc3Cl)c2)N2CCOCC2)cc1 (stereo unspecified)	-26.9% (inactive)
NC(=O)NC(=O)C(OC(=O)CCNS(=O)(=O)c1ccccc1)c1ccccc1 (stereo unspecified)	-0.72% (inactive)
CCC(Oc1ccccc1C)C(=O)Nc1ccc(S(=O)(=O)Nc2cc(C)on2)cc1 (stereo unspecified)	-0.82% (inactive)
[O-][n+]1ccc(OCc2ccccc2)cc1	10.9% (inactive)
O=C1CCCN1C(=O)COc1ccc([N+](=O)[O-])cc1	-4.91% (inactive)
O=C(CSc1cccc2cccnc12)N/N=C/c1cccnc1	36.6% (active)
Cc1ccccc1NC(=O)COc1cccc2c1CCNC2=O	0.64% (inactive)
O=C(Cc1ccc(Cl)cc1)NC(=S)Nc1ccccc1O	-0.02% (inactive)
CN(C)CCn1c2c(c(SCC(=O)Nc3ccccc3C(F)(F)F)nc1=O)CCCC2	-0.08% (inactive)
CCn1cc(C(=O)NC2CCCCCC2)c(=O)c2cc(S(=O)(=O)N3CCCCC3)ccc21	0.56% (inactive)
COc1ccc(-n2ncc3c(SCC(=O)NNC(C)=O)ncnc32)cc1	-13% (inactive)

Compound	inhibition
Cc1nn(-c2ccccc2)c(C)c1NC(=O)COc1ccc(Cl)cc1Cl	8.17% (inactive)
COc1ccc(CNC(=O)[C@@H]2CC=C[C@@H]3CCN(C4CC4)C(=O)[C@@H]32)cc1	-0.21% (inactive)
COC(=O)c1ccc(CSc2nnc(NC(C)C)s2)cc1	-6.8% (inactive)
CCOC(=O)[C@H]1[C@H]2COc3ccc(Cl)cc3[C@@H]2N2C(=O)c3cc(C)ccc3NC(=O)[C@@]12C	1.13% (inactive)
COc1cc(CC(=O)Nc2nc(-c3ccc(F)c(F)c3)cs2)cc(OC)c1OC	-6.41% (inactive)
O=C(N/N=C/c1c[nH]c2ccccc12)c1cc2ccccc2o1	-5.04% (inactive)
CC(NC(=O)c1ccccc1F)c1cccc2ccccc12 (stereo unspecified)	2.21% (inactive)
Cc1c(C)n2c(SCC(=O)NC3CCCC3)nnc2[nH]c1=O	3.72% (inactive)
COc1cccc(N2CC(NS(=O)(=O)c3cccs3)CC2=O)c1 (stereo unspecified)	7.08% (inactive)
CC(OC(=O)CCCOc1ccccc1)C(=O)Nc1ccc(Cl)cn1 (stereo unspecified)	-0.72% (inactive)
O=C(NCc1ccccc1Cl)C(=O)NCC1CCCN1S(=O)(=O)c1cccs1 (stereo unspecified)	4.65% (inactive)
CCCOc1ccc(/C=N/NC(=O)C2CC2)c(OCCC)c1	5.8% (inactive)
Cn1c(-c2ccc(F)cc2)cc2onc(-c3ccccc3Cl)c2c1=O	2.68% (inactive)
O=[N+]([O-])c1ccc(N/N=C/c2ccccc2)cc1	2.07% (inactive)
OCC[C@H]1C[C@H](O)[C@@H](O)[C@]2(CCc3ccccc3O2)O1	3.69% (inactive)
COc1ccc(NS(=O)(=O)c2ccc(O)c(C(=O)OCC(=O)NC3CCCCC3)c2)cc1	-9.76% (inactive)
CCC(C)(C)NC(=O)C1c2ccccc2Oc2ccccc21	3.61% (inactive)
CN(C)c1ccc(N/C=C/C(=O)C(F)(F)F)cc1	57.6% (active)
Cn1ccsc1=NC(=O)c1cc(S(=O)(=O)N2CCOCC2)ccc1Cl	-4.31% (inactive)
Clc1ccc(N/N=C/c2cccs2)nn1	6.83% (inactive)
Cc1nn(Cc2ccccc2)c2c1C(c1ccccc1)C(C#N)=C(N)O2 (stereo unspecified)	6.98% (inactive)
O=C(Nc1ccc(S(=O)(=O)Nc2nccs2)cc1)c1cc(-c2ccncc2)nc2ccccc12	44.3% (active)
